FLuc modulator – qHTS profiling assay for firefly luciferase inhibitor/activator using purifed enzyme and Km concentrations of substrates (counterscreen for miR-21 project); purified FLuc, Km substrates, luminescence inhibition; 360,000 tested, 6.9% active; Potency, µM (highest dose often 57.5 µM), for inactives: top-dose activity change, negative = inhibition, actives largely listed as inhibitors; Luciferin 4-monooxygenase (Photinus pyralis), P08659; AID 588342, 2011;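 further: plate controls were vehicle for no effect and reference inhibitor for full effect; nearly all actives have a fitted effect of over 55% in size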
Target sequence (P08659 whole entry, looked up): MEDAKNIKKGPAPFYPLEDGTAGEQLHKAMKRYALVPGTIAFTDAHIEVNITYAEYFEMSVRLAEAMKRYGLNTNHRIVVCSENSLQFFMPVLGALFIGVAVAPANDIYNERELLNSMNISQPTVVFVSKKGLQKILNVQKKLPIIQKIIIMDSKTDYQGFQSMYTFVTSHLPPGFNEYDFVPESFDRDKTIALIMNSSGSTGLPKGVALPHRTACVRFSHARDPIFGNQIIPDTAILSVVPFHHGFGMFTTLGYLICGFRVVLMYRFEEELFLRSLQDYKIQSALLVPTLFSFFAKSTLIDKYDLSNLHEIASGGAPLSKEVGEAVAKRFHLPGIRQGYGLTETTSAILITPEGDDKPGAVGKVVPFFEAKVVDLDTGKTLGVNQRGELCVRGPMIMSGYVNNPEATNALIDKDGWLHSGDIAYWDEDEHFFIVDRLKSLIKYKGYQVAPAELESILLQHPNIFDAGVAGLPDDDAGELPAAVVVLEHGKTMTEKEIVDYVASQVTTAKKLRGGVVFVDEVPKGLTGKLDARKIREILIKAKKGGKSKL
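Purified P. pyralis luciferase, 10 nM final, with Km-level 10 uM D-luciferin and 10 uM ATP in 50 mM Tris acetate pH 7.5, 10 mM Mg acetate, 0.01% Tween-20, 0.05% BSA; 6-point qHTS titration about 60 µM downward; luminescence read.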
KinaseGlo FLuc – Counterscreen for Luciferase (Kinase-Glo TM) Inhibition | Kinase-Glo luciferase, ATP luminescence, 8 min | Luciferin 4-monooxygenase (Photuris pensylvanica), Q27757 | Potency, µM (series often up to 38.3 µM), inactives show top-dose activity change, negative = inhibition, actives largely listed as inhibitors | 200,000 tested, 0.28% active | AID 1379, 2008; further: on the % scale 0 is the no-effect control and ±100 the full control effect; nearly all actives have a fitted effect of over 60% in size
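Kinase-Glo luciferase light output from ATP and luciferin was measured with 10 uM ATP, within the enzyme's linear range. Buffer: 50 mM imidazole pH 7.2, 50 mM KCl, 7 mM MgCl2, 0.01% Tween 20, 0.05% BSA; luminescence read after 8 min at ambient temperature.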
NPC1 prom act – qHTS Assay for NPC1 Promoter Activators; Huh7 NPC1 promoter luciferase reporter, 24 h; Potency, µM (titrated, usually from 9.22 µM), without a hit: top-dose activation, hits mostly activators; 320,000 tested, 2.4% active; AID 485313, 2010; further: % of control where 0% means no effect; nearly all actives have a fitted effect of over 60% in size
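In 1536-well qHTS, Huh7 cells harboring an NPC1 promoter–luciferase construct received compound for 24 h; activation was quantified by luminescence following luciferase reagent addition.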
SMN2 splice up – qHTS Assay for Enhancers of SMN2 Splice Variant Expression; 210,000 tested, 2.8% active; AID 1458, 2008; HEK293 SMN2-luciferase splicing reporter, luminescence, 30-36 h; Potency, µM (series often up to 46.1 µM), without a hit: at the highest dose activity change, positive = activation, hits mostly activators; further: % of control where 0% means no effect; nearly all actives have a fitted effect of over 55% in size
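HEK293 cells carry an SMN2 minigene-luciferase reporter in which exon 7 inclusion puts luciferase in frame. Cells were seeded at 2000 cells/well, attached for 10-12 hours, then exposed to compounds for 30-36 hours at 37C before ONE-Glo luminescence.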
ELG1 genotoxic – qHTS screen for small molecules that induce genotoxicity in human embryonic kidney (HEK293T) cells expressing luciferase-tagged ELG1; HEK293T ELG1-luciferase reporter, luminescence, 16 h; Potency, µM (top dose mostly 46 µM), for inactives: at the highest dose activity change, positive = activation, actives largely listed as activators; 330,000 tested, 1.3% active; AID 504466, 2011; further: % of control where 0% means no effect; nearly all actives have a fitted effect of over 60% in size
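Quantitative HTS format in 1536-well plates. HEK293T ELG1-luciferase reporter cells receive test compound and are incubated 16 hr at 37 °C, 5% CO2; ONE-Glo added, 30 min room temperature, then luminescence read.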
Rab9 promoter act – qHTS Assay for Rab9 Promoter Activators; Huh7 Rab9 promoter-luciferase reporter, luminescence, 24 h; Potency, µM (highest dose often 9.22 µM), without a hit: at the highest dose activation, negative = inhibition, hits mostly activators; 320,000 tested, 2.8% active; further: % of control where 0% means no effect; nearly all actives have a fitted effect of over 60% in size
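Luminescence read-out: Huh7 cells stably expressing Rab9-luciferase, treated 24 h with compound at 37 °C, then lysed with luciferase reagent for 10 min at ambient before reading.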
Active calls of the source: *; ? = inconclusive; nt = no result given; ! = not active in a repeat; [ ] = dose if it differs, or a comment. Compounds with a hit are over-represented: about 7.5% of the library has one in this group of screens. The call rests on the fitted dose curve; in most records, active means well fitted curve in the direction sought with a large enough effect; inconclusive means small, poorly fitted or top-dose-only effect, or another doubt; inactive means no such curve, though single readings can be large; an effect the other way counts as inactive or inconclusive. Potency means the concentration at half of the fitted maximal effect.

SMILES	FLuc modulator	KinaseGlo FLuc	NPC1 prom act	SMN2 splice up	ELG1 genotoxic	Rab9 promoter act
O=C(Nc1nnc(C2CC2)s1)c1ccc(S(=O)(=O)c2ccccc2)cc1	2%	-1%	1%	-14%	0%	-3%
CN(C)S(=O)(=O)Oc1cccc(C(=O)Nc2ccc(Cl)cc2)c1	3.4µM*	-4%	?	4%	5%	?
CCOC(=O)C1CCCN(C(=O)CN2C(=O)/C(=C/c3ccc(OC)cc3)Oc3ccccc32)C1 (stereo not given)	15µM*	-5%	0%	-50%	-15%	-1%
COc1cc(OC)cc(C(=O)Nc2ccc(CN3CCCCC3)cc2)c1	-11%	1%	-1%	5%	5%	-1%
Cc1ccc(C(=O)N/C(=C/c2ccco2)C(=O)NCCc2c[nH]c3ccccc23)cc1	15µM*	-2%	-1%	6%	2%	-3%
COc1ccc(-n2nc(C(=O)NCC(=O)N(C)Cc3ccccc3)c3ccccc3c2=O)cc1	17µM*	nt	2%	nt	-20%	6%
COc1ccc(NC(=O)CCC(=O)Nc2ccc3nc(N4CCOCC4)cc(C)c3c2)c(OC)c1	2.7µM*	nt	?	nt	?	2.5µM*
O=C(COC(=O)c1cccs1)c1ccccc1	0.85µM*	-21%	?	14%	14%	4µM*
COc1cccc(CNC(=O)C(C)n2ncn3cccc3c2=O)c1OC (stereo not given)	6µM*	nt	nt	nt	nt	nt
CCCCOc1ccc(C2C(=O)N(C3CCCCC3)CC(=O)N2C2CCCCC2)cc1 (stereo not given)	2%	nt	nt	nt	nt	nt
O=C(NCCCc1nc2ccccc2n1Cc1cccc(Cl)c1)c1ccco1	-9%	nt	nt	-8%	nt	nt
Cc1nc(-c2cccc(NC(=O)c3ccco3)c2)cs1	?	nt	0%	nt	9%	11%
O=c1c2sccc2nc(SCc2cc(=O)n3cc(Cl)ccc3n2)n1Cc1ccccn1	-3%	1%	?	6%	?	3.5µM*
CCCCCCCCC	nt	nt	nt	-6%	nt	nt
COc1ccc(CC(=O)N/N=C/c2ccc(Cl)s2)cc1OC	-16%	nt	0%	nt	-10%	-1%[1.84 µM]
COc1ccc(CNC(=O)C(=O)NCCC2CCCCN2S(=O)(=O)c2cccs2)cc1 (stereo not given)	3%	nt	0%	nt	-6%	-4%
N/C(Cn1cncn1)=N\OC(=O)c1ccc(Cl)cc1	4%	-1%	-3%	-2%	4%	2%
Cc1ccc(Nc2nnc(SCC(=O)NCc3ccco3)s2)cc1	13µM*	-8%	21%	8%	1%	6%
COc1ccc(NC(=O)Nc2ccc3c(c2)CC(=O)N([C@H](C)CO)C[C@@H](C)[C@H](CN(C)C(=O)Nc2ccccc2)O3)cc1	nt	nt	nt	nt	4%	nt
Cc1ccc(NC(=O)N2CCN(c3nnc(C)c4c(C)n(-c5ccc(Cl)cc5)nc34)CC2)c(C)c1	-8%	nt	nt	nt	nt	nt
CCOC(=O)c1ccccc1NC(=O)N1CCCn2nc(C)cc21	-3%	nt	nt	nt	nt	nt
COc1cc(/C=N/NC(=O)c2nc(C)cc(C)n2)ccc1O	?	17%	14%	?	9%	19%
CC(C)C(=O)N1CCN(c2ccc(NC(=O)c3ccc4c(c3)OCCO4)cc2Cl)CC1	4.3µM*	-3%	6%	-41%	-34%	-2%
Cc1ccc(OCc2cnc(Cl)s2)c(C)c1	11µM*	-1%	4%	0%	19%	0%
Cc1ccc(Nc2nnc(SCC(=O)NCCN3C(=O)CSC3=O)s2)cc1C	1.7µM*	nt	?	nt	?	26%
SMILES	FLuc modulator	KinaseGlo FLuc	NPC1 prom act	SMN2 splice up	ELG1 genotoxic	Rab9 promoter act
c1cncc(-c2nnc(-c3ccco3)o2)c1	0%	-1%	-2%	22%	?	-6%
Cc1cc(O)c(NC(=O)c2ccco2)cc1C	30µM*	-19%	26%	11µM*	?	27%
Clc1ccc(Cn2nnc(-c3ccccc3)n2)cc1	?	2%	10%	29%	14%	13%
Nc1nc(-c2nc3ccccc3[nH]2)cs1	5.4µM*	-20%	1.3µM*	16µM*	2.1µM*	1.1µM*
O=C(Nc1ccc(F)cc1F)c1ccc(-c2ccccc2)s1	-20%	nt	nt	22%	nt	nt
CCCc1cc(=O)n2c(C(=O)Nc3ccc(OCC)cc3)c(C(=O)Nc3ccc(C)cc3)sc2n1	5%	nt	nt	13%	nt	nt
Cc1ccccc1Nc1c(-c2c[nH]c3ccccc23)nc2cccc(C)n12	2%	nt	nt	11µM*	nt	nt
CC(C)(C)C1CCc2c(sc(NC(=O)c3ccncc3)c2C(N)=O)C1 (stereo not given)	2.7µM*	2%	18%	3%	-7%	17%
COc1ccccc1NC(=O)c1ccc2[nH]c(C)c(C)c2c1	12µM*	nt	?	nt	?	2.8µM*
COc1ccc(OCc2cccc(C(=O)Nc3ccc(CN4CCCCC4)cc3)c2)cc1	12µM*	-5%	1.1µM*	1.8µM*	?	0.89µM*
Cc1cc(C(=O)COC(=O)c2ccc(O)cc2)c(C)n1Cc1ccco1	3.4µM*	-4%	3.5µM*	22µM*	?	2.5µM*
COc1ccc(-c2ccnc3nc(N4CCN(c5ccccc5)CC4)nn23)cc1	-7%	4%	-1%	1%	0%	-13%
Cc1cccc(C(=O)N[C@H](C(=O)Nc2ncc(C)s2)C(C)C)c1	-9%	4%	-21%	14µM*	?	-31%
O=C(N/N=C/c1ccc[nH]1)c1sc2ccccc2c1Cl	7.6µM*	-8%	-8%	-24%	17%	-8%
CC1=CCC(/C=N\Nc2nnc3c(n2)[nH]c2ccccc23)CC1 (stereo not given)	1.5µM*	-4%	?	9%	?	?
Cc1cc(Cl)ccc1NC(=O)/C=N/O	3%	nt	-3%	nt	-1%	-3%
C=CCN=C(NC#N)SCc1ccccc1	4%	3%	-3%	14%	0%	-6%
Cc1cc(C(=O)Nc2nc3ccc(Cl)cc3s2)nn1C	2.1µM*	nt	1.4µM*	nt	?	0.63µM*
N/C(=N\OC(=O)CCc1ccccc1)c1cccc(Br)c1	17µM*	-4%	-5%	-6%	1%	0%
CN(C)CCSc1nnc(-c2ccccc2)o1	?	-1%	24%	10µM*	13µM*	30%
CN(C)CCNC(=O)c1ccc(-n2c(=O)c(=O)[nH]c3ccccc32)cc1	nt	0%	nt	nt	nt	nt
COc1cccc(C(=O)Nc2ccc(C(=O)c3ccccc3)cc2)c1	?	nt	7%	nt	8%	-3%
O=C(COc1ccc(F)cc1Br)N1CCc2ccccc21	0.76µM*	-9%	2.8µM*	11µM*	1.6µM*	0.63µM*
O=C(NC1CCCCC1)c1noc2c1CCCCC2	9.5µM*	-5%	2.2µM*	13µM*	9.2µM*	2.5µM*
